Where “and” joins values, the source holds several entries; their conditions need not be identical. Equal entries are not always repeated. Inconclusive results are not listed. The source holds several records for some structures; these can differ, active in one and inactive in another. A number with no mark means an inactive call. Calls of active or inactive are those of the source. The call rests on the fitted dose curve; in most records, active means well fitted inhibition curve with a large enough effect; inconclusive means small, poorly fitted or top-dose-only effect; inactive means flat fitted curve, though single readings scatter.

Test in all cases: Cytotoxic Profiling of Annotated Libraries Using Quantitative High-Throughput Screening (AID 1296008); further: nearly all actives have a fitted effect of over 60% in size
Common to all, as to conditions: Five cell lines viability, CellTiter-Glo ATP luminescence, 48-72 h; max response: hits give low values

One assay deals with HEK293. The method, boiled down:
(§1)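 Cells exposed to compounds for 48 or 72 hr at 37 degrees Celsius. Viability read as ATP-coupled luminescence with CellTiter-Glo after 10 min at room temperature.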

A further assay relates to HaCat. The method, boiled down:
as §1

The next assay has as its system KB-3-1. Put shortly: as §1
Another assay relates to NIH3T3. The method, boiled down:
as §1

The test system of the next assay is CRL-7250. The method, boiled down:
as §1
On the % scale 0 is the no-effect control and ±100 the full control effect; potency means the concentration at half of the fitted maximal effect.

Regarding `COc1cc2c(Nc3ccc(Cl)c(Cl)c3F)ncnc2cc1OCC1C[C@@H]2CN(C)C[C@@H]2C1` (stereo partly specified), the Potency with HEK293 is 16.4 µM (active) and 13.2 µM (active); in the assay with HaCat, 231 nM (active) and 11.7 nM (active); in the assay with KB-3-1, 18.4 µM (active); in the assay with NIH3T3 it was 1.3 µM (active) and 8.31 µM (active).
For `C[C@@H]1CC[C@]2(C(=O)O[C@@H]3O[C@H](CO)[C@@H](O)[C@H](O)[C@H]3O)CC[C@]3(C)C(=CCC4[C@@]5(C)C[C@@H](O)[C@H](O)C(C)(C)C5CC[C@]43C)C2[C@]1(C)O` (stereo partly specified), the molecule was classed as inactive with CRL-7250, in the assay with HEK293, in the assay with HaCat and with NIH3T3. Besides, the max response in the assay with KB-3-1 is 0.448%.
With `CC(C)c1nc(N(C)S(C)(=O)=O)nc(-c2ccc(F)cc2)c1/C=C/[C@@H](O)C[C@@H](O)CC(=O)O`, the Potency in the assay with CRL-7250 was 16.4 µM (active). In addition, the call with HEK293, in the assay on HaCat and with KB-3-1 was inactive. The max response with NIH3T3 is 0.504%.
For `CC(=O)O[C@@H]1C[C@@]23C[C@@]24CC[C@H](OC2OC[C@@H](O)[C@H](O)[C@H]2O)C(C)(C)[C@@H]4CC[C@H]3[C@]2(C)CC3OC4(C[C@@H](C)C3[C@@]12C)OCC1(C)OC14` (stereo partly specified), the results for the max response in the assay with CRL-7250, with KB-3-1 and in the assay with NIH3T3 were -1.36%, -4.87% and 3.69%, respectively. Further, the outcome in the assay on HEK293 and in the assay on HaCat was inactive.
Turning to `CC[C@H]1OC(=O)C[C@@H](O)[C@H](C)[C@@H](O[C@@H]2O[C@H](C)[C@@H](O)[C@H](N(C)C)[C@H]2O)[C@@H](CCN2C[C@H](C)C[C@H](C)C2)C[C@@H](C)C(=O)/C=C/C(C)=C/[C@@H]1CO[C@@H]1O[C@H](C)[C@@H](O)[C@@H](OC)[C@H]1OC`, the max response in the assay on CRL-7250 was 1.46%; in the assay with KB-3-1, 2.68% and 4.42%. For the same molecule, the call in the assay with HaCat and in the assay on NIH3T3 was inactive.
As to `O=C(NC[C@H](O)CN1CCc2ccccc2C1)c1cc(NC2COC2)ncn1`, the max response with CRL-7250 was -6.51% and -13.6%; in the assay with HEK293, -6.86%; with HaCat, -0.448%; in the assay on NIH3T3 it was -2.53%. Also, the outcome with KB-3-1 and with NIH3T3 was inactive.
For `COc1cc([C@@H]2Oc3c(OC)cc(CCCO)cc3[C@@H]2CO[C@@H]2O[C@H](CO)[C@@H](O)[C@H](O)[C@H]2O)ccc1O`, the molecule was classed as inactive with CRL-7250, in the assay on HEK293 and in the assay with NIH3T3. For the same molecule, the max response is -11.2% in the assay on HaCat and 9.39% with KB-3-1.
Consider `CCc1nc(C(N)=O)c(Nc2ccc(N3CCC(N4CCN(C)CC4)CC3)c(OC)c2)nc1NC1CCOCC1`, for which the Potency in the assay on CRL-7250 was 5.24 µM (active); in the assay with HEK293, 1.61 µM (active) and 1.32 µM (active); in the assay on HaCat it was 2.55 µM (active); in the assay on NIH3T3, 1.01 µM (active) and 831 nM (active).
In the case of `C[C@@H]1C[C@H](O)/C=C/[C@H](O)[C@@H](O)CC(=O)O1`, the values for the max response in the assay with CRL-7250 and with HaCat were 2.61% and 3.57%, respectively. In addition, the result in the assay with HEK293, with KB-3-1 and in the assay with NIH3T3 was inactive.
With `CCOc1cc2ncc(C#N)c(Nc3ccc(OCc4ccccn4)c(Cl)c3)c2cc1NC(=O)/C=C/CN(C)C`, the Potency with HEK293 was 1.42 µM (active); in the assay on HaCat, 0.224 µM (active). For the same molecule, in the assay on KB-3-1, the max response is -14.4%.
`CC(C)=CCCC1(C)Oc2cc3c(c4c2C2C(O4)C(C)(O)CCC21)CN(C(CCC(=O)O)C(=O)O)C3=O` (stereo unspecified): the molecule was classed as inactive in the assay on CRL-7250, in the assay with HEK293, in the assay with KB-3-1 and with NIH3T3. Moreover, the max response with HaCat was -6.38%.
Take `C=C[C@@]1(C)CC(=O)C2[C@](C)(O1)[C@@H](OC(C)=O)[C@@H](O)[C@H]1C(C)(C)CCC[C@]21C` (stereo partly specified): the max response is -2.88% in the assay with CRL-7250 and 7.42% in the assay on KB-3-1. Further, the call in the assay with HEK293, with HaCat and with NIH3T3 was inactive.
For `CON(C)C(=O)N1N=C(c2cc(F)ccc2F)S[C@@]1(CCCN)c1ccccc1`, the max response in the assay with CRL-7250 was -53.9% and -40.4%; in the assay with NIH3T3, -29.1%. In addition, the Potency is 0.0046 µM (active) with HEK293 and 0.0082 µM (active) in the assay on KB-3-1.
On to `Cc1cc(Nc2ncc(Cl)c(Nc3ccccc3S(=O)(=O)C(C)C)n2)c(OC(C)C)cc1C1CCNCC1`, for which, in the assay on CRL-7250, the max response was -10.6%. Moreover, the Potency is 8.2 µM (active) and 4.17 µM (active) in the assay with HEK293; 18.4 µM (active) with KB-3-1; 23.4 µM (active) in the assay with NIH3T3. Also, the molecule was classed as inactive in the assay with HaCat and with NIH3T3.
Consider `CCC[C@@H]1C[C@@H](C(=O)N[C@@H]([C@H]2O[C@H](SC)[C@H](OP(=O)(O)O)[C@@H](O)[C@H]2O)[C@H](C)Cl)N(C)C1`, for which the max response was -7.94% in the assay with CRL-7250; -4.58% with HEK293; 4.98% with HaCat; -22.3% and -12.7% and 0.837% in the assay with KB-3-1. Further, the result in the assay with NIH3T3 was inactive.
`C=CCc1ccc(O[C@@H]2O[C@H](CO[C@@H]3O[C@@H](C)[C@H](O)[C@@H](O)[C@H]3O)[C@@H](O)[C@H](O)[C@H]2O)cc1`: the max response in the assay on CRL-7250 is -0.302%; with HaCat it was 4.55%; in the assay on KB-3-1 it was 2.9%. Besides, the outcome with HEK293 and in the assay on NIH3T3 was inactive.
